Experimental data published in PMC5540273 (PLoS ONE, 2017).

Key:
Conditions in all cases: concentration: 1 μM, replicates: in singlicate; n = 1
CSF1R-autoinhibited = system: CSF1R-autoinhibited
CSF1R = system: CSF1R
CSK = system: CSK
CSNK1A1L = system: CSNK1A1L
CSNK1A1 = system: CSNK1A1
CSNK1D = system: CSNK1D
CSNK1E = system: CSNK1E
CSNK1G1 = system: CSNK1G1
CSNK1G2 = system: CSNK1G2
CSNK1G3 = system: CSNK1G3
CSNK2A1 = system: CSNK2A1
CSNK2A2 = system: CSNK2A2
CTK = system: T1, CTK
T1 construct: gene MATK

DAPK1 = system: DAPK1
DAPK2 = system: DAPK2
DAPK3 = system: DAPK3
DCAMKL1 = system: T2, DCAMKL1
T2 construct: gene DCLK1

DCAMKL2 = system: T3, DCAMKL2
T3 construct: gene DCLK2

DCAMKL3 = system: T4, DCAMKL3
T4 construct: gene DCLK3

DDR1 = system: DDR1
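Further: KINOMEscan kinase panel screen.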

Structure (SMILES) | %Inh (CSF1R-autoinhibited) | %Inh (CSF1R) | %Inh (CSK) | %Inh (CSNK1A1L) | %Inh (CSNK1A1) | %Inh (CSNK1D) | %Inh (CSNK1E) | %Inh (CSNK1G1) | %Inh (CSNK1G2) | %Inh (CSNK1G3) | %Inh (CSNK2A1) | %Inh (CSNK2A2) | %Inh (CTK) | %Inh (DAPK1) | %Inh (DAPK2) | %Inh (DAPK3) | %Inh (DCAMKL1) | %Inh (DCAMKL2) | %Inh (DCAMKL3) | %Inh (DDR1)
CN1c2ccc(-c3ccc(C(=O)NCCO)cc3)cc2-c2[nH]ncc2S1(=O)=O | 25% | 0% | 9% | 7% | 4% | 5% | 3% | 0% | 0% | 6% | 25% | 47% | 0% | 32% | 36% | 31% | 26% | 12% | 2% | 0%
Cl.Cn1ccc(-c2cccc(Nc3ccnc4cc(-c5nccs5)ccc34)c2)n1 [GW525701] | 29% | 0% | 0% | 5% | 0% | 12% | 21% | 5% | 0% | 0% | 0% | 0% | 0% | 17% | 0% | 2% | 13% | 0% | 26% | 52%
COC(=O)c1c(-c2ccccc2)c2cc(Cl)ccc2c(=O)n1Cc1ccc(S(C)(=O)=O)cc1 | 6% | 23% | 0% | 0% | 21% | 0% | 3% | 100% | 0% | 0% | 3% | 35% | 3% | 21% | 0% | 0% | 5% | 1% | 4% | 51%
C[C@H]1CC[C@@H](C(=O)Nc2ccccc2)CN1c1cc(-c2ccc3c(N)n[nH]c3c2)nc(N)n1 [GSK2283293] | 26% | 0% | 0% | 16% | 0% | 0% | 7% | 7% | 0% | 7% | 12% | 0% | 0% | 7% | 0% | 0% | 23% | 0% | 8% | 0%
FC(F)(F)c1ccc(-c2nn3ncccc3c2-c2ccnc(Nc3cccc(C(F)(F)F)c3)n2)cc1 [GW828205] | 0% | 0% | 0% | 5% | 30% | 24% | 17% | 2% | 3% | 2% | 0% | 0% | 0% | 0% | 0% | 1% | 34% | 0% | 22% | 86%
COc1ccc(NC(=O)Nc2ccc(C)c(-c3ccc(C(=O)Nc4ccncc4)cc3)c2)cc1 [GSK1398475] | 0% | 93.7% | 0% | 3% | 0% | 15% | 36% | 6% | 6% | 44% | 0% | 0% | 0% | 5% | 0% | 3% | 10% | 0% | 9% | 88%
C[C@@H]1CCN(C(=O)CO)C[C@@H]1N(C)c1ncnc2[nH]ccc12 | 19% | 8% | 21% | 0% | 33% | 6% | 0% | 0% | 0% | 10% | 0% | 0% | 14% | 2% | 7% | 10% | 6% | 0% | 90% | 0%
FC(F)(F)c1cc(Nc2nccc(-c3c(-c4ccc(Cl)cc4)nn4ncccc34)n2)ccc1Cl [GW829351] | 0% | 0% | 0% | 0% | 0% | 81% | 79% | 0% | 0% | 0% | 0% | 11% | 14% | 0% | 0% | 12% | 0% | 0% | 0% | 78%
Fc1ccc(Nc2nccc(-c3c(-c4ccc(Cl)cc4)nn4ncccc34)n2)cc1F [GW829058] | 0% | 14% | 28% | 3% | 32% | 60% | 22% | 0% | 2% | 0% | 0% | 24% | 30% | 1% | 0% | 8% | 25% | 11% | 0% | 87%
Cl.Cl.c1ccc(-c2cc3ccncc3cc2OC2CCNCC2)cc1 [GSK1122999] | 5% | 49% | 0% | 23% | 16% | 0% | 41% | 14% | 0% | 27% | 0% | 27% | 0% | 93.5% | 66% | 98.8% | 19% | 0% | 30% | 9%
O=C(Nc1n[nH]c2nc(-c3ccco3)c(Br)cc12)c1ccc(CN2CCCC2)cc1.O=C(O)[C@H](O)[C@@H](O)C(=O)O [SB-742352] | 0% | 71% | 0% | 0% | 0% | 0% | 0% | 0% | 0% | 0% | 0% | 29% | 15% | 0% | 0% | 0% | 0% | 0% | 28% | 19%
Cn1cc(-c2ccc3c(c2)CCN3C(=O)Cc2cccc(C(F)(F)F)c2)c2c(N)ncnc21 [GSK2606414] | 0% | 6% | 0% | 14% | 0% | 8% | 0% | 0% | 0% | 17% | 1% | 1% | 18% | 3% | 0% | 89% | 8% | 0% | 0% | 99.7%
N#Cc1ccc(Oc2ccc(Nc3ncnc4cc[nH]c34)cc2Cl)cc1 | 3% | 7% | 33% | 15% | 2% | 5% | 7% | 8% | 25% | 21% | 48% | 24% | 5% | 30% | 16% | 15% | 9% | 24% | 20% | 9%
CN1CCC(n2cnc(-c3ccc(F)cc3)c2-c2ccnc(NC3CCNCC3)n2)CC1 [SB-229482] | 47% | 16% | 0% | 28% | 95.1% | 92.1% | 93.4% | 0% | 0% | 0% | 12% | 21% | 9% | 14% | 15% | 0% | 0% | 16% | 16% | 0%
CSc1nn2c(=O)cc(N3CCOCC3)nc2n1Cc1cccc(Cl)c1Cl [GSK2347225] | 0% | 4% | 0% | 32% | 0% | 13% | 87% | 6% | 0% | 33% | 5% | 33% | 0% | 14% | 5% | 24% | 29% | 0% | 3% | 17%
OCCOCCn1ccc2ncnc(Nc3ccc(Oc4cccc(Cl)c4)c(Cl)c3)c21 | 0% | 0% | 0% | 0% | 0% | 0% | 0% | 0% | 0% | 0% | 0% | 0% | 0% | 0% | 0% | 0% | 36% | 0% | 0% | 0%
NC(=O)c1sc(-n2cnc3ccccc32)cc1OCc1ccccc1F [GSK1024306] | 24% | 0% | 0% | 0% | 0% | 17% | 20% | 0% | 0% | 18% | 10% | 6% | 12% | 3% | 0% | 0% | 0% | 1% | 0% | 19%
Cl.c1ccc(Cn2ncc3cc(Nc4ncnc5ccccc45)ccc32)cc1 [GW273749] | 0% | 22% | 38% | 12% | 0% | 15% | 42% | 12% | 0% | 30% | 4% | 13% | 0% | 5% | 0% | 4% | 9% | 0% | 0% | 3%
Nc1nc(-c2ccc3c(N)n[nH]c3c2)cc(N2CCCCC2)n1 [GSK2228768] | 0% | 1% | 0% | 1% | 0% | 11% | 0% | 0% | 0% | 4% | 0% | 12% | 0% | 3% | 0% | 6% | 0% | 15% | 0% | 0%
CC(C)(C)c1ccc(-n2cnc3c(N)ncnc32)cc1 [SKF-97263] | 0% | 58% | 0% | 17% | 40% | 3% | 18% | 6% | 13% | 25% | 18% | 0% | 0% | 0% | 0% | 0% | 0% | 12% | 0% | 27%
